Screening results from PubChem.
KB-V1 cytotox: qHTS assay for MDR1-selective chemotherapeutics: Primary screen using the drug-selected MDR subline cells KB-V1; actives 3.4% (n = 400,000); Potency, µM (titrated, usually from 46.1 µM), usual class: cytotoxic; KB-V1 MDR cells viability, CellTiter-Glo, 72 h; note: nearly all actives have a fitted effect of over 60% in size
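KB-V1 cells (P-gp-expressing MDR subline of KB-3-1) in phenol-red-free DMEM with 10% FBS were exposed to library compounds over a concentration series for 72 h at 37 degrees C. Viability read by CellTiter-Glo luminescence; concentration-effect curves fitted after normalization.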
HT1080NT lethal: qHTS for induction of synthetic lethality in tumor cells producing 2HG: qHTS for the HT-1080-NT fibrosarcoma cell line | HT-1080-NT fibrosarcoma viability, CellTiter-Glo ATP luminescence, 48 h | Potency, µM (top dose mostly 46.1 µM), without a hit: at the top dose activity, negative = less viability, most hits filed as cytotoxic | actives 1.6% (n = 360,000);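 note: NT is the 2HG producing partner of a matched IDH1 knockdown line; 0% = DMSO-treated cells and -100% = media-only wells without cells; nearly all actives have a fitted effect of over 55% in size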
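Toxicity toward the 2HG-producing NT line was scored as %Activity, normalised to DMSO and no-cell wells, from CellTiter-Glo luminescence after 48 hours' treatment.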
TDP1 cell CPT: qHTS for Inhibitors of human tyrosyl-DNA phosphodiesterase 1 (TDP1): qHTS in cells in presence of CPT | chicken DT40 Tdp1-/-;hTDP1 cells + 20 nM CPT, ATP luminescence, 48 h | actives 12% (n = 420,000) | Potency, µM (highest dose often 46.2 µM), inactives show top-dose activity change, negative = growth inhibition, most hits filed as inhibitors | AID 686979, 2013; note: nearly all actives have a fitted effect of over 55% in size
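Cell growth measured by CellTiter-Glo luminescence after a minimum 48 h, 37 C compound exposure with 20 nM CPT in Tdp1-knockout DT40 cells stably expressing hTDP1, seeded 400/well; qHTS titration format.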
HT1080 IDH1KD tx: qHTS for induction of synthetic lethality in tumor cells producing 2HG: qHTS for the HT-1080-IDH1KD cell line; HT-1080 IDH1 knockdown viability, ATP luminescence, 48 h; Potency, µM (highest dose often 46.1 µM), inactives show at the highest dose activity, negative = toxicity, most hits filed as cytotoxic; actives 2% (n = 360,000); AID 686971, 2013;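 note: 0% = DMSO wells and -100% = cell-free medium wells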
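IDH1KD HT-1080 cells, 750/well, RPMI + 5% FBS; compound pinned after 2 h settling; 48 h, 37 °C; CellTiter-Glo luminescence; % activity normalised to DMSO and no-cell wells; curves fitted, classed by r2 and efficacy.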
KB-3-1 tox: qHTS assay for MDR1-selective chemotherapeutics: Primary screen using the parental adenocarcinoma cell KB-3-1; actives 1.4% (n = 400,000); Potency, µM (titrated, usually from 46.1 µM), hits mostly cytotoxic; KB-3-1 viability, CellTiter-Glo ATP luminescence, 72 h; note: nearly all actives have a fitted effect of over 60% in size
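Parental KB-3-1 adenocarcinoma cells in phenol-red-free DMEM with 10% FBS were pin-treated with compounds at several concentrations, incubated 72 h at 37 °C, and viability read by CellTiter-Glo luminescence; concentration-effect curves were fitted after normalization.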
TDP1 cell noCPT: qHTS for Inhibitors of human tyrosyl-DNA phosphodiesterase 1 (TDP1): qHTS in cells in absence of CPT; actives 15% (n = 420,000); Potency, µM (doses to about 46.2 µM), for the others: at the top dose activity change, negative = growth inhibition, most hits filed as inhibitors; AID 686978, 2013; DT40 Tdp1-/- hTDP1 cells, no CPT, ATP luminescence, 48 h; note: nearly all actives have a fitted effect of over 55% in size
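A cellular qHTS used chicken DT40 cells lacking endogenous Tdp1 but carrying stably transfected human TDP1. Compounds were applied without camptothecin, and cell growth kinetics were judged by ATP-dependent luminescence after ≥48 hr.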
* = called active by the depositor; i = inactive; ? = inconclusive; nt = no result given. An excerpt weighted towards active compounds, which were near 19% of everything screened. Calls come from the whole dose curve; as a rule, active = well fitted curve in the direction sought with a large enough effect; inconclusive = small, poorly fitted or top-dose-only effect, or another doubt; inactive = no such curve, though single readings can be large; an effect the other way counts as inactive or inconclusive. Unless noted, % is set by controls: 0 for no effect and ±100 for the full control effect; potency is the fitted concentration of half-maximal effect.

SMILES | KB-V1 cytotox | HT1080NT lethal | TDP1 cell CPT | HT1080 IDH1KD tx | KB-3-1 tox | TDP1 cell noCPT
CCOc1ccc(-c2nn(-c3ccccc3)cc2C2NC(=O)NC(C)=C2C(=O)OC(C)C)cc1C (configuration not stated) | i | nt | ? | nt | i | ?
O=C(O)c1ccccc1Sc1c([N+](=O)[O-])cc(C(F)(F)F)cc1[N+](=O)[O-] | i | -7% | ? | -7% | i | ?
CC(C)OC(=O)N(C)C[C@H]1OCc2cn(nn2)CCCC(=O)N([C@H](C)CO)C[C@@H]1C | i | 8% | -7% | 5% | i | -15%
CCC(=C(c1ccc(OC)cc1)c1ccc(OC)cc1)c1cn(CC(O)CN2CCN(C)CC2)c2ccccc12 (configuration not stated) | ? | -6% | 10µM* | -8% | ? | 13µM*
COc1ccc(S(=O)(=O)N2CCOCC2)cc1NC(=O)C1CCCCN1S(=O)(=O)c1ccccc1 (configuration not stated) | i | 1% | ? | 6% | i | ?
COc1ccc2nc(SCc3nc(N)nc(Nc4ccccc4)n3)[nH]c2c1 | i | -10% | ? | -9% | i | 16µM*
COc1ccc(-n2c(=O)c3c4c(sc3n(CC(=O)C(C)(C)C)c2=O)CCCC4)c(OC)c1 | nt | nt | 15µM* | nt | nt | ?
Cc1sc2nc(SCC(=O)N3CCCCC3)[nH]c(=O)c2c1C | i | -5% | -12% | -6% | i | -9%
COc1ccc(CCNC(=O)CN2c3cccc4cccc(c34)S2(=O)=O)cc1 | i | 16% | -5% | 9% | i | ?
COc1ccc(NC(=O)N(C)C[C@H]2Oc3ccc(NS(=O)(=O)c4c(C)noc4C)cc3C(=O)N([C@H](C)CO)C[C@@H]2C)cc1 | i | 7% | -4% | 8% | i | 12%
CC(=O)NCCNc1nc2cc(-c3cccc(Cl)c3)sc2c(=O)n1C | i | -5% | -1% | -15% | i | -22%
O=C(NCCCN1CCN(c2ccccc2)CC1)c1ccc2nc(CCc3ccccc3)oc2c1 | nt | nt | 3.7µM* | nt | nt | 4.6µM*
CN(C)C(=O)CN1CCN(C(=O)CCl)CC1 | i | -27% | ? | -1% | ? | 16µM*
Cc1cccc(CCN2C(N(C)C)=NC[C@@H]2CC(C)C)c1 | ? | -14% | ? | -17% | i | ?
COC(=O)N/N=C/c1ccc(-c2cc(Cl)ccc2Cl)o1 | 21µM* | -2% | 6% | 2% | ? | -3%
CCOc1ncccc1C(=O)Nc1ccc2c(c1)OCCCO2 | ? | -1% | ? | 0% | i | ?
O=C(NCC(c1ccco1)S(=O)(=O)c1ccc(Cl)cc1)c1ccccc1F (configuration not stated) | i | nt | ? | nt | i | 16µM*
COc1ccc(Cl)cc1NC(=O)c1cccc([N+](=O)[O-])c1O | 21µM* | ? | 12µM* | ? | 12µM* | 8.2µM*
O=C(c1ccccc1)c1ccc(Cn2cc(CCCO)nn2)cc1 | i | 0% | 8.2µM* | 1% | i | 5.8µM*
Cc1ccc2cc(C#N)c(NCc3ccco3)nc2c1 | i | -23% | 23µM* | ? | i | ?
CCc1ccc(NC(=O)CSc2nc3nccnc3c(=O)n2CCc2c[nH]c3ccccc23)cc1 | nt | nt | 8.2µM* | nt | nt | 4.1µM*
Cc1ccc(CNC(=O)c2ccc(NC(=O)c3nsc4ccccc34)cc2)cc1 | nt | nt | 10% | nt | nt | -15%
CCn1c(SCC(=O)N(Cc2ccccc2)C2CCS(=O)(=O)C2)nc2ccccc2c1=O (configuration not stated) | i | 4% | -3% | 0% | i | -25%
Cc1cc(NC(=O)CSc2ncc(C(=O)Nc3ccc(F)cc3)c(=O)n2C)no1 | nt | nt | -10% | nt | nt | -13%
Cc1ccc(N(C(=O)c2ccco2)C(C(=O)NC2CCCC2)c2ccco2)c(C)c1 (configuration not stated) | i | -16% | -27% | -10% | i | ?
SMILES | KB-V1 cytotox | HT1080NT lethal | TDP1 cell CPT | HT1080 IDH1KD tx | KB-3-1 tox | TDP1 cell noCPT
O=C(CSc1nc2ccc(Nc3nc(N4CCOCC4)nc(N4CCOCC4)n3)cc2s1)Nc1ccccc1F | 2.6µM* | 7% | 6.5µM* | 4% | 13µM* | 5.8µM*
O=[N+]([O-])c1cc(C(F)(F)F)ccc1NCCc1c[nH]c2ccc(O)cc12 | i | 13µM* | ? | 13µM* | i | ?
COc1ccc(-c2nc(CN3CCN(C(=O)c4ccco4)CC3)c(C)o2)c(OC)c1C | nt | -3% | ? | 13% | nt | 18µM*
COc1ccc(Cl)cc1NC(=O)C(C)N(C)Cc1cccc(Cl)c1Cl (configuration not stated) | ? | -4% | ? | -16% | i | ?
Cc1oc2ccc(O)cc2c1C(=O)c1ccc(Cl)cc1 | i | -27% | -22% | -25% | i | ?
COc1cc2c(cc1NS(=O)(=O)c1cccc(C#N)c1)n(C)c(=O)n2C | i | nt | 21µM* | nt | ? | ?
CCc1ccc(-n2c(C)nnc2SCc2nc(-c3ccc(OC)cc3)no2)cc1 | i | nt | ? | nt | i | ?
O=c1c2sc3ccccc3c2n(Cc2ccccc2F)c(=O)n1CCc1ccccc1 | i | nt | -7% | nt | i | -7%
Cc1cccc(C)c1OCC(=O)Nc1c(C(=O)c2ccc(Br)cc2)oc2ccccc12 | i | nt | -6% | nt | i | ?
Cc1cc(N/N=C/c2ccccc2O)nc(N2CCOCC2)n1 | i | -2% | -27% | -2% | i | ?
CSc1nc2ccc(Nc3nc(N4CCOCC4)nc(N4CCOCC4)n3)cc2s1 | 18µM* | ? | 23µM* | ? | ? | 16µM*
Cc1cc2nnc(SCC(=O)NC3CCCCC3)n2c(N)n1 | i | 0% | 10% | 20% | ? | -1%
